# Screens (PubChem)
# An excerpt weighted towards active compounds, which were near 3.4% of everything screened.
# COUP-TFII inh = NR2F2 transcriptional activity inhibitors, primary screen, cell-based, luciferase reporter, HEK293T, luminescence; HEK293T NGFI-A luciferase reporter; inhibition, % at 8.6 µM; 370,000 tested, 0.7% active; AID 686940, 2013;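 active = inhibition above a per-plate cutoff, mean inhibition of test wells between control levels plus 3 SD, cut at about 38% in these data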;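 note: cells cotransfected with COUP-TFII expression vector driving the NGFI-A reporter; 0% = median of COUP-TF2 test wells and 100% = reporter-only cells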
# Target sequence (P24468 whole entry, looked up): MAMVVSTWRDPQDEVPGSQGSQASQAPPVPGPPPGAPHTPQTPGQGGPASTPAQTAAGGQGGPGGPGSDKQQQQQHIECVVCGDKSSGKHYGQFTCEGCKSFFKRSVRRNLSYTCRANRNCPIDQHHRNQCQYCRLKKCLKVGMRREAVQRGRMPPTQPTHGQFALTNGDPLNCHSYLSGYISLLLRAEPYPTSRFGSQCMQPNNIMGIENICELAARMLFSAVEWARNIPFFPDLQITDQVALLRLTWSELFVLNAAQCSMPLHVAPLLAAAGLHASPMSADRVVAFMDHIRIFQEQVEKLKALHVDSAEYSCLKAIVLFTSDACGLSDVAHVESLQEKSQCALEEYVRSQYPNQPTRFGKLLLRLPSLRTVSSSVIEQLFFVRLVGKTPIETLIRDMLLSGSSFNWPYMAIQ
# FXN GAA850 act = FXN promoter activators, primary screen, cell-based, luciferase luminescence, HEK293 lucGAA850 | HEK293 lucGAA850 FXN promoter luciferase reporter, 24 h; percent of 10 µM SAHA response | AID 540364, 2011 | activation, % at 6 µM | 360,000 tested, 0.56% active;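 active = activation above the average of all compounds screened plus 3 SD, cutoff fixed separately per campaign, cut at about 7.5% in these data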;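 note: 0% = DMSO wells and 100% = 10 µM SAHA wells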
# GalR3 antag = GalR3 antagonists in HEK293 cells, primary screen, cell-based, fluorescence readout; Galanin receptor type 3 (Homo sapiens), O60755; HEK293 GalR3-CNG cAMP membrane potential fluorescence; galR3 body fused to GalR1 C-terminus; inhibition, % at 3 µM; 360,000 tested, 0.44% active; AID 651719, 2012;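 active = inhibition above the screen-wide average plus 3 SD, cut at about 13% in these data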;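 note: forskolin and galanin both at EC90 stimulate the cells; cAMP rise reported by CNG channel membrane potential dye signal; 0% = forskolin plus galanin with DMSO and 100% = forskolin alone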
# Target sequence (O60755 1-299 limits assumed): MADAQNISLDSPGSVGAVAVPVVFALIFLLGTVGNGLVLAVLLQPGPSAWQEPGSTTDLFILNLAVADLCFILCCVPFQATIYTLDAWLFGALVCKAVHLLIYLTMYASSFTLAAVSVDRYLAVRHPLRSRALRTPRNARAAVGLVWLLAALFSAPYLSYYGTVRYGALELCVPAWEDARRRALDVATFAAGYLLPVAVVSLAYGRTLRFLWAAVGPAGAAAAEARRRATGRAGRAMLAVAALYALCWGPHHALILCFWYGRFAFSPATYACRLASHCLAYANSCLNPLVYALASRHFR
# H9c2 protect = cardioprotection against H2O2-induced cell death, primary screen, uHTS, H9c2 cells, ATPLite luminescence; H9c2 cardiomyocytes, H2O2 injury protection, 2 h; protection from H2O2 cell death, % at 20 µM; 360,000 tested, 0.63% active; AID 588492, 2011;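 active = compounds giving at least 50% protection of heart cells from peroxide-induced death in the single-dose screen, raw or plate-pattern-corrected value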;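 note: 0% = DMSO wells with peroxide and 100% = DMSO wells without peroxide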
# Gli-Sufu block = Gli-Sufu pathway antagonists, primary screen, luciferase luminescence, Sufu-KO-LIGHT cells, uHTS; inhibition, % at 5 µM; Sufu-KO-LIGHT fibroblasts, Gli luciferase reporter luminescence; 340,000 tested, 0.74% active;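 active = inhibition above about 55%, limit read from the data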;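 note: 0% = DMSO-treated cells and 100% = wells with medium but no cells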
# SMARCA2 activ = SMARCA2 (BRM) function activators, primary screen, cell-based, luminescence, high throughput; activation, % at 9.1 µM; MG213 cells, MMTV-luciferase reporter, dexamethasone, overnight; 370,000 tested, 1% active; AID 652017, 2013; in the data active = activation above about 7.8%;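 note: 0% = vehicle wells and 100% = reference activator wells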
# SMARCA2 conf = SMARCA2 (BRM) function activators, confirmation, cell-based, luminescence, triplicate; shares compounds with SMARCA2 activ; MG213 cells, MMTV-luciferase with dexamethasone, overnight; MG213 cells expressing E1A, Rb sequestered; DMSO wells 0%, reference activator 100%; activation, % at 9.1 µM; 3,500 tested, 30% active; AID 652260, 2013;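 active = activation above its plate's cutoff, the mean activation of tested wells plus 3 SD, cut at about 7.9% in these data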
# VP16 Luc act = GAL4-VP16 luciferase reporter activation, counter-screen for SMARCA2 (BRM) activator project, cell-based, pG5luc, luminescence, high throughput; activation, % at 9.1 µM; shares compounds with SMARCA2 activ; 3,500 tested, 41% active; HEK293 GAL4-VP16 pG5luc reporter; scaled: DMSO wells 0%, SAHA wells 100%;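 active = activation above the solvent-only control well mean plus 3 SD, averaged across control plates, cut at about 5.2% in these data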
# Starred values were filed as active, the others as inactive; / = no result given.
SMILES,COUP-TFII inh,FXN GAA850 act,GalR3 antag,H9c2 protect,Gli-Sufu block,SMARCA2 activ,SMARCA2 conf,VP16 Luc act
O=C(CCNC(=O)c1ccccc1Cl)Nc1ccc(S(=O)(=O)N2CCOCC2)cc1,-19.5,-1.1,-8.1,2.2,/,-4.5,/,/
Cc1ccc(NC(=O)CCc2c(C)nn(-c3ccc(N4CCCCC4)nn3)c2C)cc1,-36.9,0.8,0.5,-1.8,-54.3,2.3,/,/
Nc1ccc(-c2cnc(-c3ccc(N)cc3)nc2)cc1,-41.3,-3.8,-3.0,-11.1,-103.5,1.9,/,/
O=C(NCc1ccccn1)c1cc2cc(Br)ccc2oc1=O,/,0.8,/,2.4,-4.3,/,/,/
NC(=Nc1ccccc1)NC(=O)c1nc(Cl)c(N)nc1N,-10.3,5.6,/,6.5,-76.0,9.2*,27.2*,10.7*
CN(C)/C=N/c1ncc(C(=O)c2ccccc2)s1,-42.0,1.9,-5.3,-4.5,-71.9,13.5*,8.7*,8.1*
Cc1ccc(C(=O)NCC(=O)OCCOc2ccccc2Cl)cc1,-11.5,1.6,-2.5,-4.2,-6.2,7.1,/,/
Cc1ccccc1-c1nnc(SCc2ccccc2)o1,-37.6,1.1,-5.9,-9.2,-101.8,13.0*,6.6,4.6
Cc1cc(=O)oc2cc(NC(=O)CCOc3ccccc3)ccc12,-17.6,3.2,-5.5,-0.3,-13.7,1.9,/,/
O=C(O)c1ccc(NCc2nc3cc4ccccc4cc3[nH]2)cc1,-17.5,2.9,-5.6,0.1,-9.9,2.7,/,/
Cc1ccc(NC(=S)N(CCCN2CCCC(C)C2)Cc2ccco2)cc1C (centres undefined),-12.3,1.7,-3.0,-0.6,-22.9,9.2*,-0.7,0.8
Cc1cc(C(=O)NC2CCCCC2)c(C)n1-c1ccc(F)cc1,-26.0,5.2,2.9,-7.9,-95.3,8.0*,5.2,10.7*
Oc1ccc(/C=N/Nc2ncnc3nc[nH]c23)cc1,-36.0,5.7,-0.8,-3.1,7.6,5.2,/,/
Nc1ncnc(Sc2ncccn2)c1[N+](=O)[O-],-4.5,-3.2,-2.7,-23.5,5.0,17.9*,-13.4,2.1
CSc1ncc(OCc2ccccc2)c(=O)[nH]1,13.7,1.7,0.2,3.6,-1.7,10.4*,-0.1,-0.1
Clc1ccc2c(NCCNC3CCCCC3)ccnc2c1,-3.0,-4.0,1.9,4.3,21.2,12.1*,-10.2,1.2
C[C@@H]1CCCCO[C@H](CN(C)S(=O)(=O)c2cn(C)cn2)[C@@H](C)CN([C@H](C)CO)C(=O)c2cc(NC(=O)CCCN(C)C)ccc2O1,-11.4,/,-4.5,/,/,-1.6,/,/
O=C(Nc1nnc(-c2cccnc2)s1)c1cnc2ccccc2c1,-38.1,/,/,/,/,8.0*,5.6,3.0
CCN(c1ccccc1)S(=O)(=O)c1ccc2c(c1)CC(C)N2C(=O)C1CC1 (centres undefined),9.2,0.6,-8.6,1.4,21.8,-0.6,/,/
C=CCn1c(SCC(=O)Nc2cc(C)on2)nnc1-c1ccccc1F,4.3,-0.7,-3.0,-2.6,10.8,-3.5,/,/
CC[C@H](CCCCCC#N)CCC(=O)N(c1ccccc1)c1ccccc1,22.4,/,/,/,/,-6.6,/,/
O=C(NCCC1=CCCCC1)C1CCCN(S(=O)(=O)c2cccnc2)C1 (centres undefined),3.6,1.1,0.7,4.8,21.6,1.4,/,/
CCc1ccc(-c2csc(NC(=O)Oc3ccccc3)n2)cc1,-5.2,2.9,1.4,5.0,-50.4,5.7,/,/
CCc1cccc(CC)c1NC(=O)C(CC)Sc1nc2ccncc2[nH]1 (centres undefined),-2.5,2.0,2.5,9.8,1.2,8.3*,0.3,0.7
C=CCNc1ccc(C(=O)O)cc1,0.2,-0.8,1.1,8.9,-1.1,9.7*,3.4,-1.3
SMILES,COUP-TFII inh,FXN GAA850 act,GalR3 antag,H9c2 protect,Gli-Sufu block,SMARCA2 activ,SMARCA2 conf,VP16 Luc act
COc1ccc(-c2nc(C#N)c(NCC3CCCO3)o2)cc1 (centres undefined),-29.2,3.2,-9.8,1.2,-22.1,10.0*,9.7*,3.5
C/C(=N\Nc1nccnc1Cl)c1ccc(F)cc1,-44.9,3.8,-4.8,-7.8,-15.7,8.9*,10.2*,11.9*
CC(C)CNC(=O)c1c(N)n(/N=C/c2ccccn2)c2nc3ccccc3nc12,2.9,-0.6,-1.9,2.8,26.8,8.5*,-6.7,2.7
Cc1ccc(NC(=O)c2ccc3snnc3c2)cc1,-52.4,5.5,-4.8,-8.9,-61.6,9.2*,3.2,12.0*
O=C(N/N=C/c1cccc(O)c1)c1ccc(COc2ccccc2Br)cc1,-26.2,0.9,-1.9,-1.3,-12.4,1.2,/,/
CCOC(=O)c1cccc(-c2c(-c3ccccc3)ncc3cc(OC)c(OC)cc23)c1,-20.5,2.6,1.2,6.9,-43.6,11.5*,10.9*,5.8*
Cc1nn(CCOc2ccccc2)c(=O)n1-c1c(F)cccc1F,-47.5,4.0,-3.7,2.3,-64.7,9.8*,3.3,8.0*
COc1cccc(/C=N/NC(=O)c2ccccc2N(Cc2ccccc2)S(=O)(=O)c2ccccc2)c1OC,11.6,0.8,4.7,-7.8,4.0,0.1,/,/
CCCN(CCC)CCCNC(=S)Nc1ccc2nc(N3CCN(CC)CC3)cc(C)c2c1,5.4,1.1,-4.2,19.1,13.3,9.4*,6.9,0.6
COc1cccc(NC(=O)NCCC2=CCCCC2)c1,-40.0,5.8,-8.1,-19.1,-50.4,15.9*,5.3,11.5*
COc1cc(CN2CCN(CCCc3ccccc3)C(CCO)C2)cc(OC)c1O (centres undefined),-4.8,0.4,-1.7,-7.4,18.7,-2.6,/,/
N/C(=N\OC(=O)c1ccc2ccccc2c1)c1ccccc1Cl,-71.3,1.8,-4.8,-20.7,-52.1,5.9,/,/
CCNC(=O)C1(C)CCN(C(=O)c2cccc(Cl)c2)C1 (centres undefined),-16.6,0.9,-1.6,0.3,/,-2.9,/,/
CCSc1ccc(-c2ccc(C)cc2)nn1,-68.0,7.4,-3.4,-25.8,-116.5,12.8*,13.9*,9.5*
Nc1ccc(/C=C/C(=O)c2cccs2)cc1,-29.5,5.4,-7.8,-10.5,-31.9,11.6*,9.1*,6.8*
